Only some compounds are listed: those with a hit (about 3.9% of all), similar ones and a draw of the others.
Mot1-301 SUMO: inhibitors of SUMOylation pathway: yeast Mot1-301 growth rescue. S. cerevisiae Mot1-301 growth rescue, ATP luminescence, 38.5C; percent above DMSO median, 100 means doubled. growth rescue, % at 18.8 µM. actives 1% (n = 320,000). AID 2716;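 active means every valid replicate shows activation above 250% relative to neutral control wells; inactive means the rest, any valid replicate at or below 250%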
N-glyco inh: blocks N-linked glycosylation in D54 reporter cells | AID 588692 | actives 0.23% (n = 360,000) | reporter increase, % at 12.5 µM | D54 ERlucT glycosylation luciferase reporter, 24 h; percent of 100 nM tunicamycin response;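 active means mean luciferase reporter signal, scaled so untreated is 0 and the glycosylation-blocking control 100, at or above a set limit in every replicate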;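 further: luciferase carries N-glycosylation sites so blocking glycosylation raises the light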
CASP6 VEID inh: caspase-6 (human) enzyme inhibition. inhibition, % at 12.5 µM. actives 0.53% (n = 350,000). purified caspase-6, Z-VEID-R110 cleavage fluorescence. AID 686996. P55212;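 active means mean inhibition across replicates at least about 35%, with every replicate also reaching that limit, limit read from the data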
CDK5 inh: inhibitors of human CDK5/p35 kinase | inhibition, % at 10 µM | AID 488839 | Recombinant CDK5/p35, ADP-Glo luminescence, 60 min | Q00535+Q15078 | actives 0.01% (n = 330,000);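 active means highest replicate inhibition of at least 50% and at least 75% of replicates reaching 50%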
Target sequence (Q00535 whole entry, looked up): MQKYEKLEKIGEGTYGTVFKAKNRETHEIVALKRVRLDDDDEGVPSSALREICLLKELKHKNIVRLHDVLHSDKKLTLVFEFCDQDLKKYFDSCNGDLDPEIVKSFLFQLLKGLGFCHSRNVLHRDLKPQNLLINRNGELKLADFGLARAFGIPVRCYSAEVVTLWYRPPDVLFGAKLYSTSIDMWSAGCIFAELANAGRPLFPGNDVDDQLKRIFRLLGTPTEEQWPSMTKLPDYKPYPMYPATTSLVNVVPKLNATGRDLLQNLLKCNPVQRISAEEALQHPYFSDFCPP
Target sequence (Q15078 whole entry, looked up): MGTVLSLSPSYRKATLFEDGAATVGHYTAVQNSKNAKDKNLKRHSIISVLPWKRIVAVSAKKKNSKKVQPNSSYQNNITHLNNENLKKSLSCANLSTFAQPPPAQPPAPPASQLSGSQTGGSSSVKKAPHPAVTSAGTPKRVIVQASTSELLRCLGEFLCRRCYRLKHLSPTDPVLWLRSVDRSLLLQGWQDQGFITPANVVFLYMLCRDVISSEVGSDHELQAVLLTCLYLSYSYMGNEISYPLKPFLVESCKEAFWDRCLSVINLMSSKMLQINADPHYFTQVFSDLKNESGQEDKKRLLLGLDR
ALR H2O2 inh: inhibitors of human sulfhydryl oxidase ALR. P55789. purified ALR, DTT oxidation, H2O2 HRP-luminol luminescence. inhibition, % (no concentration beside the values). actives 3.8% (n = 290,000);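 active means mean replicate inhibition above about 79%, with every replicate also reaching it, limit read from the data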
NSD2 inh: NSD2 (human) methyltransferase inhibition; O96028; NSD2 peptide methylation, AlphaScreen, 120 min; inhibition, % at 12.5 µM; actives 0.54% (n = 310,000); AID 743445; in the data active means inhibition above about 50%
A number is an active result; – = inactive; · = no result given.

SMILES	Mot1-301 SUMO	N-glyco inh	CASP6 VEID inh	CDK5 inh	ALR H2O2 inh	NSD2 inh
C[C@@H]1CN([C@@H](C)CO)C(=O)Cc2cc(NS(=O)(=O)c3ccc(F)cc3)ccc2O[C@@H]1CN(C)C(=O)NC1CCCCC1	·	·	–	·	·	·
Cc1cccc(Oc2ccccc2N)c1	–	–	–	–	–	–
O=C(O)c1cc(-c2c[nH]c3ccccc23)nc2ccc3ccccc3c12	–	–	–	–	91.9	–
C[C@@H]1CCCCO[C@H](CN(C)S(=O)(=O)c2cccs2)[C@@H](C)CN([C@H](C)CO)C(=O)c2cc(NS(=O)(=O)c3ccccc3)ccc2O1	·	·	–	·	·	·
COc1ccc(S(=O)(=O)N2CCOCC2)cc1C(=O)NCC(c1ccccc1)c1ccccc1	·	–	49.9	–	·	–
Cc1ccc(SC(=O)COc2ccccc2C)cc1	–	–	·	–	99	–
CC(C)N=c1scc(-c2ccco2)n1/N=C/c1ccc(O)c(O)c1	–	–	·	–	99	·
O=C(c1oc2ccccc2c1N1CCCCC1)N1CCCCC1	–	–	·	–	98.7	·
O=C(O)Cc1sc(-c2ccccc2)nc1-c1ccccc1	–	–	·	–	–	–
CS(=O)(=O)N1CC(=O)N2[C@@H](CO)[C@H](c3ccc(C#CC4CCCC4)cc3)[C@@H]2C1	·	·	–	·	·	·
COc1ccccc1N1CCN(C(=O)CSc2ccccc2)CC1	–	–	·	–	99	·
Cc1ccc(S(=O)(=O)CCC(=O)Nc2ccc(S(=O)(=O)N(C)C)cc2)cc1	–	·	·	·	·	·
CCS(=O)(=O)N1CCN=C1SCc1ccccc1	–	–	–	–	–	–
CN1C(=O)c2cc(NC(=O)Cc3ccccc3)ccc2OC[C@H]2O[C@@H](CC(=O)O)CC[C@@H]21	·	·	–	·	·	·
O=C(COc1ccc2c3c(c(=O)oc2c1)CCC3)NCC1CCC(C(=O)O)CC1 (centres undefined)	–	–	–	–	–	–
Cc1cc2cc3c(cc2nc1SCC(=O)Nc1nc(C)c(C)s1)OCO3	–	–	·	–	97	–
S=c1[nH]nc(Cc2ccc(Br)cc2)n1/N=C/c1ccc(Cl)cc1	–	–	–	–	–	–
NC1=NC[C@H](Cc2ccc(O)cc2)N1CCC12CC3CC(CC(C3)C1)C2	–	–	–	–	93.4	·
Cc1ccc(CNC(=O)CC(C)S(=O)(=O)c2ccc3c(c2)NC(=O)CS3)o1 (centres undefined)	–	–	–	–	98	–
CCc1ccc(N2C(=O)Nc3ccccc3C2(O)C(=O)N2CCN(c3ccccn3)CC2)cc1 (centres undefined)	–	38	–	–	–	–
Cc1ccc([C@@H]2CC=C(C(=O)O)[C@H](c3cccc(F)c3)N2S(=O)(=O)c2ccccc2C)cc1	280	–	–	–	·	·
COc1ccc2nc(N3CCCCC3)c(/C=C3\SC(=S)NC3=O)cc2c1	–	–	–	–	–	·
CCOc1ccc(NC(=O)CSC2=NCCN2)cc1	–	–	–	–	99	–
C[C@H]1c2cccc(O)c2C(O)=C2C(=O)[C@]3(O)C(O)=C(C(N)=O)C(=O)[C@@H](N(C)C)[C@@H]3[C@@H](O)[C@@H]21	–	–	·	–	–	·
COc1ccc(S(=O)(=O)N2CCOCC2)cc1C(=O)NCc1ccccc1CN1CCCC1	–	–	–	–	–	–
SMILES	Mot1-301 SUMO	N-glyco inh	CASP6 VEID inh	CDK5 inh	ALR H2O2 inh	NSD2 inh
C[C@@H]1CN([C@H](C)CO)C(=O)c2cc(NS(=O)(=O)c3cccs3)ccc2O[C@@H](C)CCCCO[C@@H]1CN(C)CC1CCCCC1	·	·	–	·	·	·
O=S(=O)(c1ccccc1)N1CCN(C/C=C/c2ccccc2)CC1	–	–	–	–	–	–
CCc1ccc(-c2nc(CSCC(=O)NCCCN3CCCC3=O)c(C)o2)cc1	–	–	·	–	99	–
COc1ccc(OC)c(NC(=O)c2cc(S(=O)(=O)N(C)C)ccc2N2CCCC2)c1	·	–	–	–	·	–
COc1ccc(-c2nc3n(c(=O)c2C#N)CCS3)cc1	–	–	–	–	–	–
CCOC1=C/C(=C/c2c(N)n3nc(-c4ccccc4)sc3nc2=O)C=CC1=O	·	–	–	–	·	–
Cc1oc(C(=O)O)cc1CSCc1cc(C(=O)O)c(C)o1	–	–	·	–	99	–
Cc1cc(NC(=O)c2ccccc2)ccc1NC(=O)c1ccccc1Cl	–	–	–	–	–	–
Cn1c(=O)[nH]c(=O)c2c1nc(NCCCO)n2CCOc1ccccc1	–	–	–	–	·	–
COc1cccc(Oc2ccc(C(F)(F)F)cc2NC(=O)CN2C(=O)NC3(CCCC3)C2=O)c1	–	86.4	–	–	·	–
C[C@@H]1CN([C@@H](C)CO)C(=O)c2cc(NC(=O)Nc3cccc4ccccc34)ccc2O[C@H]1CN(C)S(=O)(=O)c1ccccc1	·	·	–	·	·	·
O=C(C[C@H]1C=C[C@H](NC(=O)CCN2CCCCC2)[C@H](CO)O1)Nc1nccs1	·	·	–	·	·	·
O=C(NN=C1CCCC1)c1n[nH]c2c1CCC2	–	–	59	–	–	–
COc1cc(C=O)ccc1OCCCOc1ccccc1[N+](=O)[O-]	–	–	–	–	·	–
CCc1cc(=O)oc2c(CN3CCN(C)CC3)c(O)ccc12	–	–	–	–	–	–
Cc1cccc(Nc2c(-c3ccc(O)cc3)nc3ncccn23)c1	–	–	–	–	–	–
COc1ccccc1N(Cc1ccccc1)S(=O)(=O)c1cc(C(=O)O)ccc1Cl	–	–	–	–	92	–
COc1ccc(NC(=O)c2cc(S(=O)(=O)N(C)C)ccc2N2CCCC2)cc1Cl	–	36	–	–	–	–
COc1ccc(-c2nc(CS(=O)CC(=O)NCc3cccnc3)c(C)o2)cc1 (centres undefined)	–	–	–	–	99	·
O=C(C[C@H]1C[C@@H]2c3cc(NC(=O)NC4CCCC4)ccc3O[C@@H]2[C@@H](CO)O1)NCc1ccncc1	·	·	–	·	·	·
O=C1CN(C(=O)COC(=O)c2ccc([N+](=O)[O-])o2)c2ccccc2N1	–	–	39.4	–	–	–
COc1cc(OC)c(NC(C)C(=O)N2CCCC2)cc1Cl (centres undefined)	–	–	–	–	79	–
O=C(Nc1nnc(COc2ccc(Cl)cc2)s1)c1cccs1	–	–	·	–	–	–
Cn1cnc([N+](=O)[O-])c1Sc1ncnc2nc[nH]c12	–	130	–	–	·	·
CCN(CC)CC(=O)Nc1ccc2c(c1)Nc1ccccc1CC2	–	–	–	–	98.9	–
COc1cccc(-c2nc(CS(=O)(=O)CC(=O)NCCCN3C(C)CCCC3C)c(C)o2)c1 (centres undefined)	–	–	–	–	–	–
O=C(Nc1ccc(Nc2ccccc2)cc1)C1CC1	–	–	·	–	99.7	·
COc1ccc(NC(=O)CSc2nccn2C)cc1S(N)(=O)=O	–	–	–	–	98.7	–
CCCC(=O)Nc1ccc(C(=O)NNC(=S)NC(=O)c2ccc(Br)o2)cc1	–	–	–	–	–	–

From PubChem
